Screen size: about 400,000 compounds; about 1,900 (0.47%) were called active. Roughly 14% stayed inconclusive and do not appear here. The rule behind the calls is not given here. The full list was thinned out, with actives kept by preference.
biological target: Ataxin-2 (Homo sapiens) (UniProt Q99700); assay: qHTS for Inhibitors of ATXN expression.; format: functional
Sequence (Q99700 whole entry): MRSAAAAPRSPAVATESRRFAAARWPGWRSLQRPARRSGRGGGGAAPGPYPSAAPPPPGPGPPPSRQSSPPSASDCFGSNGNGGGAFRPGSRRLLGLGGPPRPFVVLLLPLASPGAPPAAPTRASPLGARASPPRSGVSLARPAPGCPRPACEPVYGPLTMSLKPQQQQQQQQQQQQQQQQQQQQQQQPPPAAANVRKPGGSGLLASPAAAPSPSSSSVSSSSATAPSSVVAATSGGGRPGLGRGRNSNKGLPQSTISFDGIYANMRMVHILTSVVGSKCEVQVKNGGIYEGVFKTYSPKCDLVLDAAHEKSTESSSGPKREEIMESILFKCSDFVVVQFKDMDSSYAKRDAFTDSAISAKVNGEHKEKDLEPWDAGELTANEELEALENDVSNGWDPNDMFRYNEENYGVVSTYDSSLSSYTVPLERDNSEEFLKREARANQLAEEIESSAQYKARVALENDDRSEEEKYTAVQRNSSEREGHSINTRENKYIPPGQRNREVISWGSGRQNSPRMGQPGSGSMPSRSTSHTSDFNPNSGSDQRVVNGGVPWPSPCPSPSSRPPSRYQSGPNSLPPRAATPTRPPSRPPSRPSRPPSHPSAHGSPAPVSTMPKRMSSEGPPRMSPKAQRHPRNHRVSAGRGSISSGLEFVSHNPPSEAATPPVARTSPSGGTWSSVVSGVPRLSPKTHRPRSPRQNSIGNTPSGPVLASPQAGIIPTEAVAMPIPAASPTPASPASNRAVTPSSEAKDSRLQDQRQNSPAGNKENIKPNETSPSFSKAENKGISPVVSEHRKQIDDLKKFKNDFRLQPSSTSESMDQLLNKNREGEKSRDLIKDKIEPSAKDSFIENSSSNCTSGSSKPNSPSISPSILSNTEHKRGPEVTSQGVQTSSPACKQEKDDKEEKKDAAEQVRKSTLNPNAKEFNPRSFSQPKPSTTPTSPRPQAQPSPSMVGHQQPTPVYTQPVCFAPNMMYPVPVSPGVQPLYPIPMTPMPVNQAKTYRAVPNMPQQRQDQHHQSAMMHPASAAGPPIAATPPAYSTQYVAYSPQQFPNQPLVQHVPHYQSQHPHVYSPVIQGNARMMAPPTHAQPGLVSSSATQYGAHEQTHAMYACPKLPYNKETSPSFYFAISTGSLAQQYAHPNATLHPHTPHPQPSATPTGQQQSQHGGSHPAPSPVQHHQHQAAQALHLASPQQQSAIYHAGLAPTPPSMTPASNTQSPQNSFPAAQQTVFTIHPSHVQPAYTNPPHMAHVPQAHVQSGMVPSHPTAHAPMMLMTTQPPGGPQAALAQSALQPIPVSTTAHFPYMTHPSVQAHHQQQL

Compound | Potency
CCn1nc(/C=C/c2ccccc2)nc2c(=O)n(C)c(=O)nc1-2 | 10.6 µM (active)
Nc1c(C(=O)NCC2CCCO2)c2nc3ccccc3nc2n1Cc1ccco1 (configuration not stated) | inactive
C=C1C(=O)OC2CC3(C)OC3CCC(C)=CC(OC(C)=O)C12 (configuration not stated) | 33.6 µM (active)
CN(C)c1c([N+](=O)[O-])cc(N2C(=O)C=CC2=O)cc1[N+](=O)[O-] | 25.1 µM (active)
Cc1sc2ncnc(N3CCC(C(=O)Nc4ccc(C#N)c(Cl)c4)CC3)c2c1C | 39.8 µM (active)
COC(=O)c1ccc(C(C(=O)NC2CCCCC2)N(CCN2CCOCC2)C(=O)Cc2cccs2)cc1 (configuration not stated) | inactive
CCCCCc1nc2c(c(=O)c3ccccc3n2C)c(=O)n1C1CCCCCC1 | 31.6 µM (active)
O=C(Nc1cccc(C(F)(F)F)c1)C1CCCN1S(=O)(=O)c1cccc2nsnc12 (configuration not stated) | 22.4 µM (active)
COc1ccc(C(c2nnnn2-c2ccc(OC)cc2)N2CCC3(CC2)C(=O)NCN3c2ccccc2)cc1 (configuration not stated) | 35.5 µM (active)
CCOC(=O)[C@]12Cc3ccccc3[C@H]1N(C(C)C)C(=O)c1ccccc12 | 22.4 µM (active)
Cc1ccc(OCCOc2cccc(C=C3C(=O)NC(=O)NC3=O)c2)cc1 | inactive
COc1cccc(C(c2nnnn2C2CCCC2)N2CCC3(CC2)C(=O)NCN3c2ccccc2)c1OC (configuration not stated) | 39.8 µM (active)
NP(=O)(Oc1ccc(Cl)cc1)Oc1ccc(Cl)cc1 | inactive
Cc1c(C)n(O)c2ccc3nonc3c12 | inactive
Clc1ccc(C(Cn2ccnc2)OCc2csc3c(Cl)cccc23)c(Cl)c1 (configuration not stated) | 28.2 µM (active)
NC(=O)c1cn(C2OC(CO)C(O)C2O)c2ncnc(N)c12 (configuration not stated) | 0.316 µM (active)
Brc1cccc(CNCCc2ccc3c(c2)OCO3)c1 | inactive
O=[N+]([O-])c1ccc(N(CCO)CCO)c2c1no[n+]2[O-] | 17.8 µM (active)
CCN1C(=O)/C(=C/NNC(=O)c2ccncc2)C(=O)NC1=S | inactive

Compound | Potency
CCOC(=O)[C@]12Cc3cc(C)ccc3[C@H]1N(C(C)C)C(=O)c1ccccc12 | 11.2 µM (active)
CCn1nc(-c2ccccc2)nc2c(=O)n(C)c(=O)nc1-2 | 20 µM (active)
O=C1NC(=O)N(CCc2ccccc2)C(=O)/C1=C(O)/C=C/c1c[nH]c2ccccc12 | inactive
COCCOC(=O)c1c(N)n(Cc2ccco2)c2nc3ccccc3nc12 | inactive
Cc1c(CC(=O)N2C[C@H]3C[C@@H](C2)c2cccc(=O)n2C3)c(=O)oc2cc(O)c(Cl)cc12 | inactive
COc1cccc(-n2c(/C=C/c3ccc(O)c(O)c3)nc3ccccc3c2=O)c1 | inactive
Nc1c2c(nc3ccccc13)CCN(Cc1ccccc1)C2 | inactive
O=C1NC(=O)N(Cc2ccccc2)C(=O)/C1=C/NNC(=O)c1ccncc1 | inactive
Clc1cccc(N2Cc3cc(-c4ccccc4)ccc3-n3nncc3C2)c1 | 39.8 µM (active)
Cc1cccc(C)c1-n1nnnc1C(C1CC1)N1CCC2(CC1)C(=O)NCN2c1ccccc1 (configuration not stated) | 39.8 µM (active)
O=C(CCN1CCN(c2ccccc2)CC1)c1ccc(Br)cc1 | 39.8 µM (active)
COP(=O)(OC)c1nc(-c2cccc3ccccc23)oc1N1CCCCC1 | inactive
CC[C@@H]1CN2CCc3cc(OC)c(OC)cc3[C@H]2C[C@@H]1C[C@H]1NCCc2cc(OC)c(OC)cc21 | 0.316 µM (active)
COCCCn1c(N)c(C(=O)NCCC(C)C)c2nc3ccccc3nc21 | inactive
CN(C)CC(C(=O)Cc1ccccc1)c1ccccc1 (configuration not stated) | 25.1 µM (active)
Cc1c(CC(=O)N2C[C@H]3C[C@@H](C2)c2cccc(=O)n2C3)c(=O)oc2c(C)c(O)ccc12 | inactive
COC(=O)Cn1cc(C=C2C(=O)N(C)C(=O)N(C)C2=O)c2ccccc21 | inactive
CCOC(=O)[C@]12Cc3ccccc3[C@H]1N(C(C)C)C(=O)c1cc(OC)ccc12 | 17.8 µM (active)
Nc1c(C(=O)NCCN2CCOCC2)c2nc3ccccc3nc2n1Cc1ccccc1 | inactive

Compound | Potency
CCn1c(=O)oc2cc(NC(=O)CCl)ccc21 | 37.7 µM (active)
Oc1nc2ccccc2n1C1CCN(C(CCc2ccccc2)c2nnnn2C2CCCCC2)CC1 (configuration not stated) | 39.8 µM (active)
O=C(NNC(=O)C12CC3CC(CC(C3)C1)C2)c1ccccc1F | inactive
Ic1ccccc1CNC1C2CCN(CC2)C1C(c1ccccc1)c1ccccc1 (configuration not stated) | 15.8 µM (active)
CCCCn1c(NS(=O)(=O)c2ccc(C)cc2)c(C(=O)OCC)c2nc3ccccc3nc21 | inactive
COCCCNC(=O)c1c(NC(=O)c2ccccc2Cl)n(Cc2ccccc2)c2nc3ccccc3nc12 | inactive
CC(C)CCNC(=O)c1c(N)n(CC2CCCO2)c2nc3ccccc3nc12 (configuration not stated) | inactive
C[C@@H]1O[C@H](O[C@@H]2CC[C@@]3(C=O)[C@H]4CC[C@@]5(C)[C@@H](C6=CC(=O)OC6)CC[C@@]5(O)[C@@H]4CC[C@]3(O)C2)C[C@H](O)[C@@H]1O | 3.55 µM (active)
C=CCn1c(=O)/c(=C\c2ccccn2)s/c1=C(/C#N)C(=O)NCC1CCCO1 (configuration not stated) | inactive
C=CC[C@@H](CC/C=C/C=C/CC/C=C\[C@@H]1CSC([C@@H]2C[C@@H]2C)=N1)OC | 17.8 µM (active)
CN1CCN(c2ccc([N+](=O)[O-])c3no[n+]([O-])c23)CC1 | 7.08 µM (active)
CCC(=O)N1N=C2C3CCN(CC3)C2C1c1ccc(C)cc1 (configuration not stated) | inactive
O=C(c1cccn2c(=O)c3cc(Br)ccc3nc12)N1CCC2(CC1)OCCO2 | inactive
O=C(NCC1=C(c2ccc3ccccc3c2)C[C@@H]2CC[C@H]1N2Cc1ccco1)c1ccc([N+](=O)[O-])cc1 | 31.6 µM (active)
CCOC(=O)[C@]12Cc3c(cc(OC)c(OC)c3OC)[C@H]1N(C)C(=O)c1cc(OC)ccc12 | 11.2 µM (active)
Cc1ccc([C@H]2C[C@H](O)[C@@H](n3cc(COC(=O)c4ccccc4)nn3)CN2CC2CCCCC2)cc1 | 31.6 µM (active)
CCC1(O)C(=O)OCc2c1cc1n(c2=O)Cc2cc3cc(O)ccc3nc2-1 (configuration not stated) | inactive
O=C(c1ccc(C(F)(F)F)cc1)C1CCCN(Cc2ccncc2)C1 (configuration not stated) | inactive
O=C1NC(=O)N(CCc2ccc(F)cc2)C(=O)/C1=C/NNC(=O)c1ccncc1 | inactive
